# Screens (PubChem)
# a7 integrin act – qHTS for Activators of Integrin-Mediated Alleviation for Muscular Dystrophy; alpha7betagal myoblasts, beta-gal FDG fluorescence, 48 h; Potency, µM (doses to about 38.3 µM), inactives show at the highest dose activation, usual class: activators; hit rate 0.064% among 350,000;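 further: 100% = response of the positive control SU9516; nearly all actives have a fitted effect of over 60% in size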
#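 Alpha7betagal+/- myoblasts (passage 13) were plated 16-24 hr, then exposed to compounds (1:260 dilution of DMSO stock) for 48 hours at 37C. After MPER lysis, β-galactosidase reporter activity was read as FDG fluorescence (ex 480/em 540) after 30 minutes.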
# A-T KAP1 phos – qHTS Assay for Identifying a Potential Treatment of Ataxia-Telangiectasia; Potency, µM (series often up to 57.5 µM), for inactives: top-dose activation, usual class: activators; hit rate 0.19% among 320,000; F2112 A-T fibroblasts, KAP-1 phosphorylation AlphaLISA; neocarzinostatin DNA damage 30 min before lysis; further: % of control where 0% means no effect; nearly all actives have a fitted effect of over 45% in size
#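 ATM-like activity read as KAP-1 phosphorylation via AlphaLISA donor/acceptor antibody pairs after lysis and 6 hr at 25C. Cells were ATM-null patient fibroblasts (F2112, hTERT), dosed 60 min, then exposed to the DSB inducer NCS for 30 min.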
# MCF10A rereplic – A quantitative high throughput screen for small molecules that induce DNA re-replication in MCF 10a normal breast cells | Potency, µM (top dose mostly 46.1 µM), inactives show at the highest dose activity, positive = re-replication, most hits filed as activators | AID 624296, 2012 | MCF 10A DNA re-replication, Hoechst nuclear intensity, 48 h | hit rate 2.9% among 350,000; further: % of control where 0% means no effect; nearly all actives have a fitted effect of over 50% in size
# SW480 rerep – A quantitative high throughput screen for small molecules that induce DNA re-replication in SW480 colon adenocarcinoma cells | Potency, µM (highest dose often 46.1 µM), without a hit: top-dose re-replication activation, actives largely listed as activators | AID 624297, 2012 | hit rate 1.8% among 340,000 | SW480 DNA re-replication, Hoechst DNA content imaging, 48 h; further: % of control where 0% means no effect; nearly all actives have a fitted effect of over 55% in size
#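 Quantitative HTS format with DMSO vehicle controls; 48 hr drug incubation at 37 C, then 40 min Hoechst staining and scanning imager measurement at 405 nm excitation.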
# Mito fusion yeast – qHTS Assay for Small Molecule Inhibitors of Mitochondrial Division or Activators of Mitochondrial Fusion | S. cerevisiae fusion-defective mutant growth rescue, CellTiterGlo 48 h | Potency, µM (highest dose often 46.1 µM), for inactives: at the top dose growth rescue (activation), most hits filed as activators | hit rate 0.23% among 320,000; further: % of control where 0% means no effect; nearly all actives have a fitted effect of over 45% in size
#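 Read-out: ATP-based luminescence (CellTiterGlo, 10 min ambient) reporting growth of fusion-defective ts yeast after 48 hours at 37C on glycerol/ethanol YPEG medium in the presence of compound.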
# An asterisk follows results filed as active; ? = inconclusive; . = not tested or not shown; [ ] = another dose, or the depositor's remark. Sampled rows, rich in hits. Any-hit rate of the full collection: about 4.2%. The call rests on the fitted dose curve; in most records, active means well fitted activation curve with a large enough effect; inconclusive means small, poorly fitted or top-dose-only effect; inactive means no such curve, though single readings can be large or run the other way. Potency means the concentration at half of the fitted maximal effect.
SMILES,a7 integrin act,A-T KAP1 phos,MCF10A rereplic,SW480 rerep,Mito fusion yeast
COCc1cc(C)nc(SCC(=O)Nc2ccc(N3CCOCC3)cc2)c1C#N,-16.1%,-1.3%,-1.9%,-0.5%,0.0%
CC[C@@]1(C(=O)OC)N[C@H](CN(C)S(=O)(=O)c2ccccc2)[C@@H]2C(=O)N(C)C(=O)[C@@H]21,-35.8%,-2.1%,-1.7%,?,.
O=C1c2ccccc2C(=O)c2c1ncn2-c1ccccc1,0.0%,4.8%,?,16.4µM*,2.1%
O=C(Nc1ccc(S(=O)(=O)NC2=NCCCCC2)cc1)c1ccc(Cl)c([N+](=O)[O-])c1,-45.3%,-7.6%,20.6µM*,2.5%,.
Cc1ccccc1CSc1nccn1-c1ccccc1,25.7%,2.6%,9.0%,17.8%,-8.6%
Cc1cccc(NC(=O)C(=O)NCCCc2ccccc2)c1,.,17.9%,.,.,4.0%
O=C(Nc1ccncc1)c1cc(-c2cccc(Br)c2)nc2ccccc12,-34.5%,19.5%,16.4µM*,7.6%,?
N#Cc1c(-c2ccc(F)cc2)cc(-c2ccccc2)nc1SCC(=O)NCC(=O)O,7.5%,-1.3%,-3.9%,16.4µM*,0.6%
COc1ccccc1NC(=O)N(C)C[C@@H]1OCc2cn(nn2)CCCC(=O)N([C@H](C)CO)C[C@H]1C,6.7%,.,.,.,.
CC(C)CN=C(NS(=O)(=O)c1ccccc1)C(Cl)(Cl)Cl,-52.4%,16.2%,2.91µM*,6.51µM*,?
CCCc1ccc(-c2ccc(/C=C/C(=O)O)cc2)nc1,-5.0%,0.5%,12.5%,-0.1%,?
O=C(NNC(=O)c1cc(-c2ccc(Cl)c(Cl)c2)nc2ccccc12)Nc1ccccc1,-6.5%,2.4%,20.6µM*,?,-4.5%
COc1ccccc1/C=C/C1(C(=O)NC2CCCC2)CC(=O)N1c1ccc(C)cc1 (stereo not given),-27.7%,.,18.4µM*,?,23.0%
Cc1cccc(N2CCc3c2nc2ccc(Br)cc2c3N)c1,-4.1%,3.7%,-5.0%,-2.0%,?
O=C(NN1C(=O)c2ccccc2NC1c1ccco1)c1ccc(Br)cc1 (stereo not given),-16.5%,-0.4%,0.4%,-14.9%,2.6%
O=S(=O)(NC1c2cccc3cccc(c23)C1N1CCNCC1)c1ccccc1 (stereo not given),-23.4%,7.1%,-1.0%,8.3%,-7.2%
O=c1oc(-c2ccc(O)c(O)c2)cc2cccc(O)c12,-20.5%,-2.0%,7.31µM*,16.4µM*,.
O=C(CCSc1ccc(Cl)c(Cl)c1)NC12CC3CC(CC(C3)C1)C2,22.3%[7.66 µM],1.5%,18.4µM*,?,0.7%
CCOc1ccc(C(=S)N2CCOCC2)cc1OC,7.8%,.,-4.5%,-7.4%,0.8%
Cc1ccc(/C=N/NC(=O)Cn2nnc(N)n2)cc1,13.4%,25.1µM*,4.5%,0.5%,-6.8%
O=C(CCC1CCCC1)Nc1cc(C(F)(F)F)ccc1N1CCOCC1,-9.6%,8.1%,-8.5%,3.66µM*,9.8%
COC(=O)c1cc(C#N)c(N2CC(C)OC(C)C2)nc1C (stereo not given),18.4%,-3.6%,17.1%,0.3%,-3.9%
Cc1cccc(OCCSc2nc(N)cc(N)n2)c1,-1.0%,11.3%,?,16.4µM*,15.0%
CC1(C)N=C(N)N=C(N)N1c1cccc(CN)c1,4.2%,28.2µM*,-0.2%,-5.9%,-4.3%
Cc1cccc(/C=N/NC(=O)Cc2cccs2)c1,-3.1%,0.0%,-3.8%,0.6%,-2.6%
SMILES,a7 integrin act,A-T KAP1 phos,MCF10A rereplic,SW480 rerep,Mito fusion yeast
O=S1(=O)c2ccc(Br)cc2N2CC[C@H](C2)N1Cc1ccc(Cl)cc1,-14.2%,.,3.26µM*,6.51µM*,.
Cc1ccc(C(=O)NC(=C(Cl)Cl)S(=O)(=O)c2ccccc2)cc1,-61.1%,-5.6%,20.6µM*,-4.1%,-3.8%
O=Nc1c(-c2ccccc2)cc2ccccn12,?,-5.2%,?,-9.8%,-0.4%
N#CC(C#N)=C(Nc1ccc(F)cc1)SCc1cccc(F)c1,-49.1%,2.9%,23.1µM*,-31.9%,5.4%
Cn1c(=O)c(/C=C/c2ccc(F)cc2)nc2ccccc21,-8.6%,15.4%,?,11.6µM*,18.4%
O=C(CSc1ccc(Cl)cc1)Nc1cccc(-c2nc3ccccc3[nH]2)c1,-10.3%,2.9%,18.4µM*,-192.5%,-1.6%
O=C(c1ccc2c3c(cccc13)CC2)C1CCCN(C(=O)c2ccc[n+]([O-])c2)C1 (stereo not given),-21.4%,67.1%,-2.4%,-21.0%,-7.2%
CC(C)NC(=O)Cn1cnc2c(cnn2-c2ccc(F)cc2)c1=O,0.2%,-7.9%,-5.1%,-1.0%,-2.0%
CC(CCc1ccccc1)NC(=O)CCNS(=O)(=O)c1ccccc1C(F)(F)F (stereo not given),1.4%,-2.1%,25.1%,-4.1%,-1.6%
N#Cc1ccccc1NC(=O)CSC1=Nc2ccccc2C2CC=NN12 (stereo not given),-6.6%,7.1%,16.0%,2.6%,-1.1%
Cc1cc(C)nc(Sc2ncnc(N)c2[N+](=O)[O-])n1,-69.3%,-3.3%,20.6µM*,?,-0.7%
O=C(NC1CCCc2ccccc21)C1CCN(c2nnc(-n3cccc3)s2)CC1 (stereo not given),0.0%,-0.7%,16.4µM*,-1.0%,-0.9%
C=C1/C(=C\C=C2/CCC[C@]3(C)[C@@H]([C@H](C)CCCC(C)(C)O)CC[C@@H]23)C[C@@H](O)C[C@@H]1O,.,.,21.1µM*,1.5%,-0.1%
O=C(NCc1cccnc1)c1ccc([N+](=O)[O-])o1,-57.9%,2.0%,14.6µM*,2.91µM*,-1.6%
CC(C)Cn1c2c(c(=O)[nH]c1=O)C(C(F)(F)F)(C(F)(F)F)N=C(CCC1CCCCC1)N2,-18.3%,8.0%,16.4µM*,1.7%,-0.9%
O=C(CCc1ccc(S(=O)(=O)N2CCOCC2)cc1)Nc1ccc2c(c1)OCCO2,13.0%,-34.6%,11.4%,-2.3%,0.4%
CC(SC1=NCCN1S(C)(=O)=O)c1ccccc1 (stereo not given),10.3%,1.7%,9.4%,-12.6%,1.8%
CC1CCN(Cc2cc(=O)oc3cc(O)c(Cl)cc23)CC1,-12.9%,12.4%,14.6µM*,?,3.4%
CC[C@@H](Nc1ncnc2c1oc1ccccc12)C(=O)O,33.8%,-0.9%,-0.1%,-1.9%,-2.7%
O=C(O)c1cc(N/N=C/C=C/c2ccccc2)ccc1Cl,-3.3%,3.7%,20.6µM*,-7.7%,-2.4%
O=C(O)CCn1cc(/C=C\C(=O)c2ccc(Cl)cc2)c(-c2cccc(Br)c2)n1,-15.9%,2.0%,11.6µM*,-3.3%,-4.4%
COc1cc(NC(=O)CCl)ccc(=O)c1,-61.3%,.,.,.,.
